Drawing on PubChem BioAssay (NCI), this text covers growth inhibition for 40 compounds.

This is part of a sample that, as a whole, favours compounds with a hit. Of some 79,000 tested, about 15% had one in any assay. Unmarked numbers belong to inactive results. Active and inactive are the calls of the source. Rule as the data show it: active = growth inhibition above about 70%; inactive = the rest. Where a SMILES comes first, the peptide text is derived from it. [ ]: non-standard residue; d: D form. The star is where a group is joined. ξ: configuration not given here. NMeY = CN[C@@H](Cc1ccc(O)cc1)C(=O)O; Cbz = O=C(OCc1ccccc1)*; ξA = CC(N)C(=O)O

One test can be described thus: NCI Yeast Anticancer Drug Screen. Data for the rad50 strain (AID 155).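 Also: 0% = growth of vehicle-only cultures of the same strain.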 The conditions noted are these: S. cerevisiae rad50 strain growth inhibition; at 50.0 µM; stronger effect = higher value. In outline:
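Readout: growth inhibition relative to vehicle-treated cultures. Compound exposure was carried out in a genetically defined yeast strain deficient in DNA damage repair.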
`O=C1CCC(=O)O1`: the growth inhibition was -8.6%.

Consider `O=C1C2C3C=CC(CC3)C2C(=O)C2C3C=CC(C3)C12` (stereo not given), for which the growth inhibition is 1.15%.

For the compound `COc1ccc2c3c(c(C(=O)O)oc13)CCC2`, the growth inhibition was 3.85%.

Turning to `COc1ccc2nc3cc(Cl)ccc3c(NCCCNCCCNc3c4ccc(Cl)cc4nc4ccc(OC)cc34)c2c1`, the growth inhibition is -10.3%.

For the compound `CC(c1ccccc1)C1OCC(CCCCO)O1` (stereo not given), the growth inhibition is -7.9%.

Regarding `CCc1cccc(CC)c1N=C(NC(=O)c1ccc(Br)cc1)SC`, the growth inhibition is -17.6%.

As to `Oc1ccc(NCc2ccccc2)cc1`, the growth inhibition is 32.9%.

Take `COc1cccc(NC(=S)NC(=O)c2ccccc2)c1`: the growth inhibition was 82% (active).

As for `C/C(CC(O)(C(F)(F)F)C(F)(F)F)=N\NC(N)=S`, the growth inhibition was -30.1%.

For the compound `Cc1ccc(C(C(=O)O)c2ccc(C)cc2)cc1`, the growth inhibition was 45.5%.

For `CC1CC([NH-])C([NH-])C(C)(C)C1.[Cl][Pt+2][Cl]` (stereo not given), the growth inhibition is -4.35%.

Consider `Cc1[nH]c2ccccc2c1C(=O)Cc1ccc(Cl)cc1Cl`, for which the growth inhibition is -3.6%.

As to `CC(=O)Nc1ccc(S(=O)(=O)Oc2noc3ccc(Br)cc23)cc1`, the growth inhibition is -8.35%.

As for `CCCCC(CCCC)NCC(C)OC(=O)c1ccc(N)cc1` (stereo not given), the growth inhibition is 20.6%.

Turning to `O=C(Nc1c(Cl)cccc1Cl)Oc1cccnc1`, the growth inhibition was 0%.

Regarding `c1nnco1`, the growth inhibition is -4.2%.

For `O=C/C=C/N=c1ccn(O)cc1`, the growth inhibition is 8.65%.

Turning to `CO/N=C1\C(O)CC2C(C)(CCC3C2(C)CCC2(C)C4CC(C)(C)CCC4(C)CCC32C)C1C` (stereo not given), the growth inhibition is 1.9%.

In the case of `CC(C)(C)OC(=O)NC(Cc1ccccc1)C(=O)OCN1C(=O)C2C3C=CC(C2C1=O)C1C2C(=O)N(COC(=O)C(Cc4ccccc4)NC(=O)OC(C)(C)C)C(=O)C2C31` (stereo not given), the growth inhibition is 26.8%.

For `CC1=NN(C(=O)c2ccncc2)C(=O)C1N=Nc1ccc([N+](=O)[O-])cc1Cl` (stereo not given), the growth inhibition is 47.1%.

On to `Cc1ccc(C2(C)CC/C(=N/N=C3/CCC(C)(c4ccc(C)c(C)c4)c4cc(C)c(C)cc43)c3cc(C)c(C)cc32)cc1C` (stereo not given), for which the growth inhibition was -17%.

Take `O=S(=O)(N=N/C=C1\C=CC=CN1O)c1cccs1`: the growth inhibition is -12.1%.

Consider `O=C(/C=C(\C(=O)c1ccccc1)c1ccccc1)c1ccc(Cl)cc1`, for which the growth inhibition is -12%.

Regarding `C=CCSc1nc2ccc(NCn3c(=S)sc4ccccc43)cc2s1`, the growth inhibition is 71.7% (active).

`CCC/C=C/C=C\C(=O)O[C@@H]1[C@@H](C)[C@]2(O)[C@@H]3C=C(C)C(=O)[C@H]3CC(COC(C)=O)=C[C@H]2[C@@H]2C(C)(C)[C@]12OC(C)=O`: the growth inhibition is 21.7%.

With `O=C1CCCCC1O` (stereo not given), the growth inhibition is -18.4%.

On to `COc1ccc(C[C@@H](C(=O)N[C@@H](C)C(N)=O)N(C)C(=O)[C@@H]2CCCN2C(=O)[C@H](CC(C)C)NC(=O)C(C)NC(=O)OCc2ccccc2)cc1` (stereo not given in full) (Cbz-[ξA]LP[NMeY](Me)A-NH2), for which the growth inhibition was 29.1%.

In the case of `Cc1ccc(N=Nc2ccc(C)cc2NC(=O)c2ccc(Cl)cc2)cc1`, the growth inhibition is -3.15%.

As to `O=C1c2ccc3ccccc3c2C(=O)c2ccc3ccccc3c21`, the growth inhibition was -20.6%.

Turning to `CCOC(=O)c1c(-c2ccc(OC)cc2)c(C#N)c(=S)n(C2OC(COC(C)=O)C(OC(C)=O)C(OC(C)=O)C2OC(C)=O)c1-c1ccccc1` (stereo not given), the growth inhibition is -4.6%.

In the case of `COc1ccc(C(=O)Oc2ccccc2C)cc1`, the growth inhibition is 5.9%.

Take `O=C1Oc2cc3c(c4cccc1c24)O[C@H](c1ccccc1)[C@@H](c1ccccc1)[C@@H]3c1ccc(Cl)cc1`: the growth inhibition is -2.95%.

Take `CN1C(=O)C(=O)n2c(cc3ccccc32)C1=O`: the growth inhibition was 1.15%.

On to `Cc1cc(C)c(C2CNCc3cc4c(cc32)CNCC4c2c(C)cc(C)cc2C)c(C)c1` (stereo not given), for which the growth inhibition is -16.3%.

In the case of `NCCO`, the growth inhibition was -1%.

For the compound `Cc1ccc(S(=O)(=O)Nc2nc3ccccc3c(=O)n2C2CCCCC2)cc1`, the growth inhibition was 27.2%.

For the compound `O=C1OC(c2ccc3c(c2)CCCC3)=C/C1=C/c1ccc2c(c1)OCO2`, the growth inhibition is -13.4%.

In the case of `O=C(Nc1cccc2ccccc12)OCC1CC1`, the growth inhibition was -4%.

Take `O=C1OCC2C(=O)N3Cc4cc5ccccc5nc4C3CC12` (stereo not given): the growth inhibition is 11.9%.

Consider `C/C(=N/NC(=O)NN)c1cccc(O)c1`, for which the growth inhibition was 3.1%.

Another test can be described thus: NCI Yeast Anticancer Drug Screen. Data for the mec2-1 strain (AID 157). The following applies: S. cerevisiae mec2-1 strain, at 50.0 µM, stronger effect = higher value. A digest of the protocol:
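Each compound was tested on mec2-1 yeast, a strain altered in DNA damage repair or cell cycle control. Growth inhibition is reported relative to vehicle.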
On to `O=C1CCC(=O)O1`, for which the growth inhibition was 17%.

With `O=C1C2C3C=CC(CC3)C2C(=O)C2C3C=CC(C3)C12` (stereo not given), the growth inhibition is 24.1%.

In the case of `COc1ccc2c3c(c(C(=O)O)oc13)CCC2`, the growth inhibition was -3.05%.

Regarding `COc1ccc2nc3cc(Cl)ccc3c(NCCCNCCCNc3c4ccc(Cl)cc4nc4ccc(OC)cc34)c2c1`, the growth inhibition is -16.5%.

Take `CC(c1ccccc1)C1OCC(CCCCO)O1` (stereo not given): the growth inhibition was -20.2%.

For the compound `CCc1cccc(CC)c1N=C(NC(=O)c1ccc(Br)cc1)SC`, the growth inhibition is -16.5%.

Regarding `Oc1ccc(NCc2ccccc2)cc1`, the growth inhibition was 8.45%.

As for `COc1cccc(NC(=S)NC(=O)c2ccccc2)c1`, the growth inhibition was 60.8%.

On to `C/C(CC(O)(C(F)(F)F)C(F)(F)F)=N\NC(N)=S`, for which the growth inhibition was -14.7%.

Consider `Cc1ccc(C(C(=O)O)c2ccc(C)cc2)cc1`, for which the growth inhibition is 2.25%.

For `CC1CC([NH-])C([NH-])C(C)(C)C1.[Cl][Pt+2][Cl]` (stereo not given), the growth inhibition is -4.25%.

For `Cc1[nH]c2ccccc2c1C(=O)Cc1ccc(Cl)cc1Cl`, the growth inhibition was 31.8%.

Take `CC(=O)Nc1ccc(S(=O)(=O)Oc2noc3ccc(Br)cc23)cc1`: the growth inhibition was -8.05%.

In the case of `CCCCC(CCCC)NCC(C)OC(=O)c1ccc(N)cc1` (stereo not given), the growth inhibition was -2.35%.

In the case of `O=C(Nc1c(Cl)cccc1Cl)Oc1cccnc1`, the growth inhibition was -19.8%.

On to `c1nnco1`, for which the growth inhibition was 0.75%.

Turning to `O=C/C=C/N=c1ccn(O)cc1`, the growth inhibition was 3.45%.

Consider `CO/N=C1\C(O)CC2C(C)(CCC3C2(C)CCC2(C)C4CC(C)(C)CCC4(C)CCC32C)C1C` (stereo not given), for which the growth inhibition was -3.8%.

For `CC(C)(C)OC(=O)NC(Cc1ccccc1)C(=O)OCN1C(=O)C2C3C=CC(C2C1=O)C1C2C(=O)N(COC(=O)C(Cc4ccccc4)NC(=O)OC(C)(C)C)C(=O)C2C31` (stereo not given), the growth inhibition is -4.1%.

Regarding `CC1=NN(C(=O)c2ccncc2)C(=O)C1N=Nc1ccc([N+](=O)[O-])cc1Cl` (stereo not given), the growth inhibition is 9.95%.

`Cc1ccc(C2(C)CC/C(=N/N=C3/CCC(C)(c4ccc(C)c(C)c4)c4cc(C)c(C)cc43)c3cc(C)c(C)cc32)cc1C` (stereo not given): the growth inhibition was -13.8%.

Consider `O=S(=O)(N=N/C=C1\C=CC=CN1O)c1cccs1`, for which the growth inhibition is 6.3%.

With `O=C(/C=C(\C(=O)c1ccccc1)c1ccccc1)c1ccc(Cl)cc1`, the growth inhibition was 8.5%.

In the case of `C=CCSc1nc2ccc(NCn3c(=S)sc4ccccc43)cc2s1`, the growth inhibition is 65.2%.

`CCC/C=C/C=C\C(=O)O[C@@H]1[C@@H](C)[C@]2(O)[C@@H]3C=C(C)C(=O)[C@H]3CC(COC(C)=O)=C[C@H]2[C@@H]2C(C)(C)[C@]12OC(C)=O`: the growth inhibition was -4.9%.

Take `O=C1CCCCC1O` (stereo not given): the growth inhibition was -50.8%.

For `COc1ccc(C[C@@H](C(=O)N[C@@H](C)C(N)=O)N(C)C(=O)[C@@H]2CCCN2C(=O)[C@H](CC(C)C)NC(=O)C(C)NC(=O)OCc2ccccc2)cc1` (stereo not given in full) (Cbz-[ξA]LP[NMeY](Me)A-NH2), the growth inhibition is 28.9%.

With `Cc1ccc(N=Nc2ccc(C)cc2NC(=O)c2ccc(Cl)cc2)cc1`, the growth inhibition is 10.2%.

As to `O=C1c2ccc3ccccc3c2C(=O)c2ccc3ccccc3c21`, the growth inhibition was -4.5%.

Take `CCOC(=O)c1c(-c2ccc(OC)cc2)c(C#N)c(=S)n(C2OC(COC(C)=O)C(OC(C)=O)C(OC(C)=O)C2OC(C)=O)c1-c1ccccc1` (stereo not given): the growth inhibition is 0.05%.

In the case of `COc1ccc(C(=O)Oc2ccccc2C)cc1`, the growth inhibition was -26.4%.

Consider `O=C1Oc2cc3c(c4cccc1c24)O[C@H](c1ccccc1)[C@@H](c1ccccc1)[C@@H]3c1ccc(Cl)cc1`, for which the growth inhibition was 11.2%.

Consider `CN1C(=O)C(=O)n2c(cc3ccccc32)C1=O`, for which the growth inhibition is 6.15%.

With `Cc1cc(C)c(C2CNCc3cc4c(cc32)CNCC4c2c(C)cc(C)cc2C)c(C)c1` (stereo not given), the growth inhibition is -32.8%.

Regarding `NCCO`, the growth inhibition is 1.15%.

Take `Cc1ccc(S(=O)(=O)Nc2nc3ccccc3c(=O)n2C2CCCCC2)cc1`: the growth inhibition was 11.3%.

As to `O=C1OC(c2ccc3c(c2)CCCC3)=C/C1=C/c1ccc2c(c1)OCO2`, the growth inhibition was 4%.

For `O=C(Nc1cccc2ccccc12)OCC1CC1`, the growth inhibition is 22.8%.

Regarding `O=C1OCC2C(=O)N3Cc4cc5ccccc5nc4C3CC12` (stereo not given), the growth inhibition was 10.2%.

As to `C/C(=N/NC(=O)NN)c1cccc(O)c1`, the growth inhibition was -11.8%.
